From PubChem BioAssay AID743200 (The Scripps Research Institute Molecular Screening Center, 2013) come the findings set out here.

Hit rate of the full screen: of about 1,500 compounds, about 950 (63%) were called active. The set was probably picked from earlier hits. The list is a sample of the results. Values without a mark were called inactive. Rule as the data show it: active = inhibition above about 25%; inactive = the rest.

The target in this assay is Major prion protein (Homo sapiens) (UniProt P04156). Description: cell surface PrPC inhibition, TR-FRET confirmation, confirmation, cell-based, TR-FRET (AID 743200). The settings on record: cell surface PrPC level, at 13.8 µM, stronger effect = higher value.
In the case of `Cc1cccc(NC(=O)c2nc(S(=O)(=O)Cc3ccccc3)ncc2Cl)c1`, the inhibition was 39.3% (active).

As to `Cc1sc2ncnc(SCC(=O)Nc3ccc(CN4CCCC4)cc3)c2c1C`, the inhibition is 53.1% (active).

As for `Cc1ccc(Oc2cnn(-c3ccccc3)c(=O)c2Br)cc1`, the inhibition was 51.9% (active).

On to `C=CCNC(=O)CSc1nc2scc(-c3ccco3)c2c(=O)n1CC=C`, for which the inhibition was 31.3% (active).

In the case of `CCC(C)(O)C(=O)OC1C(=O)OC2CC3C(C)=CC(=O)C(O)C3(C)C3C4(O)OCC23C1C(C)C4O` (stereo not drawn), the inhibition is 98.8% (active).

Take `CCCCCCCCCCCCn1ccc(=N)cc1`: the inhibition is 38.5% (active).

As to `CCOC(=O)c1c(C)[nH]c(=S)c(C#N)c1-c1ccccc1`, the inhibition was 43.5% (active).

Regarding `O=C(COC(=O)c1ccccc1SCC(=O)NC1CCCCC1)NC1CCCCC1`, the inhibition is 24.6% (active).

As to `CCCCCCCCn1c2c(c(=N)c3c1CCC3)CCCC2`, the inhibition is 44.9% (active).

On to `COc1ccc(S(=O)(=O)N2CCOCC2)cc1NC(=O)CSc1ncnc2ccccc12`, for which the inhibition is 92.1% (active).

Regarding `CC(=O)N1CCCc2cc(S(=O)(=O)N3CCCC(C(=O)N4CCN(c5cccc(Cl)c5)CC4)C3)ccc21` (stereo not drawn), the inhibition was 38.3% (active).

For the molecule `COc1ccc(C(=O)Nc2nc(-c3ccc(S(=O)(=O)N4CCOCC4)cc3)cs2)cc1`, the inhibition is 27.4% (active).

In the case of `N#Cc1c(-c2cccs2)nc(SCC(=O)c2ccc(Br)cc2)[nH]c1=O`, the inhibition was 74.2% (active).

As for `CCc1nc(SCC(=O)NNC(=O)c2ccc(C)cc2)c2ccccc2n1`, the inhibition is 118% (active).

In the case of `CC(=O)N1c2ccc(S(=O)(=O)N3CCCC(C(=O)Nc4cccc(F)c4)C3)cc2CC1C` (stereo not drawn), the inhibition was 49.1% (active).

`CCOC(=O)c1c(-c2ccccc2)oc2cc(Br)c(O)cc12`: the inhibition was 90.9% (active).

For `CC(=O)Nc1cccc(OCC(=O)/C=C2\N(C)c3ccccc3C2(C)C)c1`, the inhibition is 20.8%.

Regarding `CCCOc1ccc(C2C(C(=O)c3ccc(C)o3)=C(O)C(=O)N2CCCn2ccnc2)cc1` (stereo not drawn), the inhibition was 52.6% (active).

`CC(=O)c1sc2nc(SCC(=O)N3CCCCC3)[nH]c(=O)c2c1C`: the inhibition is 28.8% (active).

Take `O=C(c1ccc(F)cc1)c1cn(Cc2ccc(F)cc2)c2cc3c(cc2c1=O)OCCO3`: the inhibition was 90.5% (active).

Consider `O=C(Nc1cccn(Cc2ccccc2Cl)c1=O)NC1CCCCC1`, for which the inhibition was 15.9%.

With `CC(=O)c1nc(N2C(=O)C3CC=C(C)CC3C2=O)sc1C` (stereo not drawn), the inhibition was 18%.

For the molecule `O=C(Nc1ccc(N2CCN(C(=O)c3ccccc3)CC2)c(Cl)c1)c1cccnc1`, the inhibition was 12.3%.

For `CO[C@H]([C@H](C)/C=C/N(C)C=O)[C@@H](C)C(=O)CC[C@H](C)[C@H](O)[C@H](C)[C@H]1OC(=O)/C=C/C(C)=C/[C@H](O)[C@H](OC)C[C@@H]2C=CC[C@@H](C[C@H](OC)[C@@]3(CO3)[C@@H](OC)C[C@@H](OC)[C@@H]1C)O2`, the inhibition is 32.5% (active).

As for `O=C(Nc1ccc(C2CC2(Cl)Cl)cc1)c1cccc([N+](=O)[O-])c1` (stereo not drawn), the inhibition is 24.7% (active).

Turning to `O=C(Oc1ccccc1)Oc1ccc2c(c1)oc(=O)c1ccccc12`, the inhibition was 40.9% (active).

`CCCc1nc(SCC(=O)Nc2ccc(S(=O)(=O)N(C)C)cc2)c2ccccc2n1`: the inhibition was 90.7% (active).

In the case of `NC(=O)C1CCN(Cc2nc3c(Br)cc(Br)cc3c(=O)[nH]2)CC1`, the inhibition is 41.7% (active).

On to `Cc1ccc(NC(=O)c2sc3nc(N)c(C#N)cc3c2N)cc1`, for which the inhibition was 35.3% (active).

For the molecule `Cc1ccc(CSc2ccc(S(=O)(=O)N3CCCCC3)cn2)cc1`, the inhibition was 6.8%.

Consider `N#C/C=C1\Sc2ccccc2C(=O)N1CC(=O)N1CCN(S(=O)(=O)c2ccccc2)CC1`, for which the inhibition was 67.5% (active).

As for `COC(=O)Cc1[nH]n(-c2nc3ccccc3s2)c(=O)c1C(C)=Nc1ccc(OC)cc1`, the inhibition was 5.13%.

For `O=C(/C=C/c1ccc([N+](=O)[O-])o1)NNC(=O)c1ccc(F)cc1`, the inhibition is 64.6% (active).

In the case of `FC(F)(F)c1cccc(NC(=S)OC2CCC23CCC(c2ccccc2)CC3)c1` (stereo not drawn), the inhibition was 15.7%.

Regarding `Cc1cccc(CS(=O)(=O)c2ncc(Cl)c(C(=O)Nc3ccc(F)cc3)n2)c1`, the inhibition was 15.9%.

On to `Cc1ccsc1C(=O)OCC(=O)Nc1cccc(F)c1`, for which the inhibition is 8.25%.

As to `COC(=O)CSc1nc(C2CC2)nc2ccccc12`, the inhibition was 35.9% (active).

Consider `O=C(CC(O)(C(F)(F)F)C(F)(F)F)Nc1ccc(Cl)c(Cl)c1`, for which the inhibition was 58.3% (active).

As to `CC1(C)Cc2ccccc2-c2[nH]c(=S)[nH]c(=O)c21`, the inhibition is 81.8% (active).

For the molecule `Cc1[nH]n(-c2ccccc2)c(=O)c1/C=N/NC(=O)c1ccoc1C`, the inhibition is 60.1% (active).

For `COc1ccc(OC)c(NC(=O)c2cc(-c3cc(F)ccc3OCC3CCCO3)n[nH]2)c1` (stereo not drawn), the inhibition was 10.2%.

`CN1/C(=C\C(=O)c2oc3ccccc3c2N)C(C)(C)c2ccccc21`: the inhibition was 49.3% (active).

For `Cc1ccc(CNC(=O)Nc2nnc([C@H]3C[C@H](O)[C@@H](CO)O3)s2)cc1`, the inhibition was -0.76%.

Consider `COc1ccc(NC(=O)COC(=O)CNC(=O)C2CCCCC2)cc1`, for which the inhibition is 3.04%.

As to `Cc1cc2ccccc2n1CCNC(=O)COc1ccc2ccccc2c1`, the inhibition was 48.4% (active).

`COc1ccc2c(Cl)c(-c3nnco3)sc2c1`: the inhibition is 37.6% (active).

With `O=C(Cc1ccccc1)Nc1cccc(NC(=O)c2ccccc2)c1`, the inhibition is 11.2%.

Consider `N#Cc1ccc(OCC(=O)Nc2nc(-c3ccccn3)cs2)cc1`, for which the inhibition is 18.7%.

As to `O=c1[nH]cccc1-c1nc2ccccc2n1Cc1ccc(Cl)cc1`, the inhibition is 35.3% (active).

Consider `Cc1cc2cc(CNC(=O)c3ccc(S(=O)(=O)N4CCOCC4)cc3)ccc2[nH]1`, for which the inhibition is 15.2%.

On to `CN(C)CCNC(=O)c1ccc(Cl)c2cc3ccccc3nc12`, for which the inhibition is 45.2% (active).

As to `Cc1nc(/N=C(\N)NC(=O)NC2CCCCC2)nc2ccccc12`, the inhibition is 29.3% (active).

Take `COc1cccc2sc3cc(NCC[C@@H]4CCCN4C)ccc3c(=O)c12`: the inhibition is 46% (active).

For the molecule `CCCCC(=O)NC(c1ccc(OC)c(OC)c1)c1ccc2cccnc2c1O` (stereo not drawn), the inhibition was 26.9% (active).

In the case of `CCCCNc1c(-c2cccc(Sc3ccc(OC)cc3)c2)nc2ccccn12`, the inhibition was 17%.

As for `Cn1c(=S)sc2ccc3ccccc3c21`, the inhibition is 75.4% (active).

Turning to `Cc1ccnc(NC(=O)C2CCN(S(=O)(=O)c3c(C)c(C)cc(C)c3C)CC2)c1`, the inhibition is 20.7%.

As to `O=C(NC(Nc1nc2ccc([N+](=O)[O-])cc2s1)(C(F)(F)F)C(F)(F)F)c1ccccc1`, the inhibition is 65.9% (active).

For the molecule `COc1cc(-n2c(=S)[nH]c3ccc(C)cc3c2=O)c(Cl)cc1Cl`, the inhibition is 46.2% (active).

For the molecule `CCc1c(C)nc2cc(-c3cccs3)[nH]n2c1=O`, the inhibition was 41.7% (active).

Turning to `CC(=O)N1CCCc2cc(S(=O)(=O)N3CCCC(C(=O)NCc4ccc(Cl)cc4)C3)ccc21` (stereo not drawn), the inhibition was 17.2%.

`Fc1ccc2[nH]c3c(N4CCSCC4)ncnc3c2c1`: the inhibition is 35.3% (active).

With `O=C1CCCC2=C1C(c1cccs1)n1nc(SCc3ccccc3)nc1N2` (stereo not drawn), the inhibition was 20%.

One may read the inhibition as the drop in the measured response relative to a control, in per cent.
